A selection: hits, their analogues and other compounds. The true share with any hit is near 1.8%.
GSTO1 counter: counter-screen for RBBP9 inhibitors: inhibitors of human GSTO1; recombinant GSTO1, activity-based probe fluorescence polarization; AID 1974; 300,000 tested, 1.1% active; inhibition, % at 5.96 µM; P78417;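 active = inhibition above the campaign mean inhibition plus 3 SD, cut at about 35% in these data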;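 also: 0% = GSTO1-1 with DMSO and 100% = wells lacking GSTO1-1 enzyme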
Fam108B inh: blocks mouse Fam108B hydrolase in RBBP9 counter-screen | inhibition, % at 9.51 µM | 300,000 tested, 0.33% active | recombinant Fam108B, FP-Rh probe fluorescence polarization | AID 1947;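 active = inhibition above the screen mean inhibition plus 3 SD, computed separately per campaign, cut at about 18% in these data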;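 also: inhibitors lower polarization as less probe binds the enzyme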
LYPLA1 inh: blocks human lysophospholipase 1, a PME1 counter-screen. recombinant LYPLA1, FP-Rh probe fluorescence polarization. inhibition, % at 5.9 µM. 320,000 tested, 0.16% active. AID 2174. O75608;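 active = inhibition above the mean of all tested compounds plus 3 SD, set per campaign, cut at about 14% in these data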;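 also: inhibitors block serine hydrolase probe labeling of LYPLA1 so polarization falls; 0% = enzyme with DMSO and 100% = wells lacking LYPLA1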
PME-1 inh: blocks human protein phosphatase methylesterase 1 | Q9Y570 | recombinant PME-1, FP-Rh probe fluorescence polarization | inhibition, % at 5.9 µM | 320,000 tested, 0.53% active;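 active = inhibition above the campaign mean of all compounds plus 3 SD, cut at about 26% in these data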;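 also: competitive labeling of PME-1 active site by serine hydrolase directed probe; 0% = PME-1 with DMSO and 100% = wells lacking PME-1 enzyme; inhibitors block probe labeling so polarization falls and inhibition rises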
PAD4 inh: inhibitors of human PAD4. Q9UM07. recombinant PAD4, RCA probe fluorescence polarization. inhibition, % at 6.36 µM. 330,000 tested, 0.41% active;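 active = percent inhibition above a cutoff equal to the mean of all tested compounds plus 3 SD, cut at about 15% in these data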;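 also: 0% = PAD4 with RCA probe and DMSO and 100% = probe without PAD4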
Target sequence (Q9UM07 whole entry, looked up): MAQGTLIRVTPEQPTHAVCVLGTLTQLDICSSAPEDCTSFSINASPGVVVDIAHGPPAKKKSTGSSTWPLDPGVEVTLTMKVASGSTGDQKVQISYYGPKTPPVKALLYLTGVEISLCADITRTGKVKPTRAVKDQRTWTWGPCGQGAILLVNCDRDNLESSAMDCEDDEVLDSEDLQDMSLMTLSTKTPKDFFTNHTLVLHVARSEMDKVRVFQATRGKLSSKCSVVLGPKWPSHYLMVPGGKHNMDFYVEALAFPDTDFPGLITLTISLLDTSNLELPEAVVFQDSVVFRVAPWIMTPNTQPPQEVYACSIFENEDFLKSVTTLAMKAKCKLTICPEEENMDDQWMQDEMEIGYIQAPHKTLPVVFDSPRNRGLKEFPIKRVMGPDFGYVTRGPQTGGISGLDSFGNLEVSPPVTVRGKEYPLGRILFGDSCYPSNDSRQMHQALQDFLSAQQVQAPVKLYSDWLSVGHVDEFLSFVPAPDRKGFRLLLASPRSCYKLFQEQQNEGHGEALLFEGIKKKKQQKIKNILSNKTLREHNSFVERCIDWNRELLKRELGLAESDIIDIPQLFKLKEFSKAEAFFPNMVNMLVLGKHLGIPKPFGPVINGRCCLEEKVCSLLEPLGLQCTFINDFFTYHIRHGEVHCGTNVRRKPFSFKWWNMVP
LYPLA2 inh: LYPLA2 (human) inhibition in PME1 counter-screen; inhibition, % at 5.9 µM; O95372; recombinant LYPLA2, FP-Rh probe fluorescence polarization; 320,000 tested, 0.38% active;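 active = inhibition above the screen-wide mean plus 3 SD, limit set per campaign, cut at about 26% in these data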;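 also: 0% = LYPLA2 with DMSO and 100% = wells lacking LYPLA2 enzyme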
PAD4 confirm: PAD4 (human) inhibition, confirmed | inhibition, % at 6.36 µM | 1,200 tested, 28% active | recombinant PAD4, RCA probe fluorescence polarization | shares compounds with PAD4 inh;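 active = mean inhibition across replicates above the hit cutoff set by the earlier primary screen, cut at about 15% in these data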;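 also: inhibitors block active-site labeling by the probe so polarization falls; 0% = PAD4 with probe and DMSO and 100% = probe without PAD4 enzyme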
Starred values were filed as active, the others as inactive; · = not tested or not shown.

SMILES | GSTO1 counter | Fam108B inh | LYPLA1 inh | PME-1 inh | PAD4 inh | LYPLA2 inh | PAD4 confirm
O=C(CCCSc1ccccc1)Nc1nc(-c2ccccn2)cs1 | 6.3 | -0.9 | -2.8 | 1.1 | -0.2 | -0.9 | ·
CCOC(=O)c1c(C)sc2c1N(C(=O)CCl)c1cc(Cl)ccc1S2 | -5.8 | 0.2 | -1.1 | 0.8 | 19.0* | 9.0 | 42.8*
c1ccc2oc(C3=NNC(=NC4CC4)SC3)cc2c1 | -2.4 | -2.5 | -7.4 | -2.5 | 21.5* | -4.2 | 8.3
COc1ccc(-c2oc3ccc(N4CCOCC4)cc3c2C#CC2(O)CCCCC2)cc1 | 1.3 | -3.8 | -7.1 | 6.3 | -5.2 | -8.4 | ·
O=C1[C@H]2[C@@H](c3ccc(F)cc3)N3C(=O)N(c4ccccc4)C(=O)[C@@]3(Cc3ccc(Cl)cc3)[C@H]2C(=O)N1C1CCCCC1 | 3.1 | -10.3 | -5.9 | -11.6 | 21.5* | -8.9 | 2.4
COc1ccc(C(=O)OCC(=O)NCC2CCCO2)c(F)c1 (configuration not stated) | · | · | 0.3 | -2.2 | 1.8 | 2.6 | ·
CCc1nnc(N/N=C/c2ccccc2F)n1N | 11.9 | 4.0 | -2.4 | -4.3 | 42.6* | -0.9 | 5.4
CCc1nnc(N/N=C/c2ccc(N3CCC(C)CC3)c([N+](=O)[O-])c2)n1N | 17.7 | 0.0 | -3.4 | 4.8 | 29.2* | 5.0 | 3.5
COc1cccc(/C=C/C(=O)N2CCN(c3n[nH]c(=O)[nH]c3=O)CC2)c1OC | 1.9 | 2.3 | -1.8 | -4.7 | -2.4 | 1.1 | ·
CC(=O)SCC(=O)N=c1sc2cc(F)ccc2n1C | -14.3 | -0.9 | 0.5 | 4.6 | 19.5* | -6.3 | 19.1*
CCc1ccc(/C=C/C(=O)c2cc(Br)ccc(=O)c2O)cc1 | 9.7 | 13.4 | -4.9 | 4.4 | -7.6 | 5.7 | ·
CCCC(=O)N(Cc1cc(=O)[nH]c2ccccc12)c1ccc(C)cc1 | -15.1 | -0.6 | 0.7 | 5.0 | 22.8* | -1.7 | 26.8*
Cc1oc2cc(O)ccc2c(=O)c1Oc1ccc(F)cc1 | -10.2 | -3.4 | -5.6 | -2.5 | -0.5 | 5.6 | ·
CN(C)CCCNc1cc(O)c2ncccc2c1 | · | · | · | · | 15.7* | · | -9.8
C/C(=N\NC(=O)c1nnn(-c2nonc2N)c1CN(C)c1ccccc1)c1ccccn1 | -1.3 | -4.3 | -2.0 | -2.4 | -1.8 | 2.1 | ·
O=C(NC(=S)Nc1ccc(F)c([N+](=O)[O-])c1)c1ccccc1F | 10.9 | 2.7 | -2.6 | 4.7 | 17.5* | -7.9 | 3.1
Cc1cccc(N2C(=O)c3cccc4c(N)ccc(c34)C2=O)c1 | 9.5 | 13.5 | 11.7 | 13.6 | 27.1* | 17.8 | 22.2*
O=C1c2ccccc2C(=O)C12OC2c1ccc(Cl)cc1Cl (configuration not stated) | 25.1 | 3.2 | 3.1 | 1.6 | 35.8* | -2.6 | 39.6*
Cc1cccc(-c2nnc3n2N=C(c2ccccc2)CS3)c1 | 1.8 | -0.6 | 6.2 | 5.2 | -0.7 | 12.8 | ·
CCCCn1c(N)c(N(CC)C(=O)c2cnc(C)cn2)c(=O)[nH]c1=O | · | · | 0.7 | -4.8 | -4.4 | 5.9 | ·
CCOC(=O)C1CCCN(C(=O)Cn2nc(C)c3c(C)n(-c4ccccc4)nc3c2=O)C1 (configuration not stated) | -1.1 | -1.4 | -1.0 | 2.9 | 1.4 | 13.1 | ·
Cc1ccc(S(=O)(=O)N2CCOCC2)cc1NC(=O)COC(=O)COc1ccccc1[N+](=O)[O-] | · | · | · | · | -2.3 | · | ·
CCN(CC)C(=O)CSc1nc2c(sc(=S)n2CC)c(=O)n1-c1ccccc1 | -6.2 | -0.4 | 2.5 | 9.5 | 3.0 | -2.6 | ·
Cc1cc(-c2nnc(SCC(=O)Nc3ccc(F)c(F)c3)n2N)n[nH]1 | -0.8 | 0.7 | -3.7 | -0.1 | 52.3* | 0.9 | 4.9
O=C(COC(=O)c1ccc(Br)cc1)NCc1ccc(F)cc1 | -8.1 | 0.9 | -1.4 | 4.4 | -5.7 | 0.2 | ·
SMILES | GSTO1 counter | Fam108B inh | LYPLA1 inh | PME-1 inh | PAD4 inh | LYPLA2 inh | PAD4 confirm
NNc1nc2c(F)cccc2s1 | 7.9 | 1.7 | -1.3 | 17.6 | 1.5 | -0.2 | ·
Oc1ccc(/C=N/N(c2ccccc2)c2ccccc2)cc1O | 8.5 | -1.8 | -4.2 | -5.1 | 0.3 | -4.6 | ·
COc1ccc(/C=N/Nc2ccc(C(=O)O)cc2)cc1Br | 11.0 | 7.4 | 2.3 | 1.7 | 0.7 | 1.2 | ·
COc1ccc2nc(C)cc(SCC(=O)N/N=C/c3ccc(O)cc3O)c2c1 | -1.0 | -2.1 | -4.5 | -3.6 | 12.6 | -9.8 | ·
Cc1ccc2c(c1)sc(-c1ccc(N(C)C)cc1)[n+]2C | 2.5 | 5.5 | 1.4 | 5.7 | 19.0* | 5.5 | -1.8
COc1ccc(C(=O)OC2CCN(C)CC2)cc1 | 7.9 | -6.0 | 3.1 | -2.2 | -3.7 | 2.9 | ·
O=C1CCCCN1CCC(=O)N1CCCC(N2CCN(c3cccc(Cl)c3)CC2)C1 (configuration not stated) | 4.3 | -1.6 | 0.2 | -0.6 | -1.5 | -0.4 | ·
COc1ccc(-c2cc(C(=O)NCCN3CCOCC3)c3ccccc3n2)c(OC)c1 | 13.8 | 1.0 | 1.0 | -1.6 | 17.0* | 1.1 | -0.7
CC(=O)N1CC[n+]2c(-c3ccc(Cl)cc3Cl)csc21 | 3.9 | -2.4 | -2.1 | 6.2 | 16.1* | 4.5 | 5.2
O=C(Nc1ccc(Cl)cc1)Nc1ccccc1Sc1ncc([N+](=O)[O-])s1 | -20.0 | 4.6 | -4.5 | 9.5 | 21.9* | 3.1 | 14.2
CC(C)c1ccc(NC(=O)COC(=O)c2cc(=O)[nH]c3ccccc23)cc1 | · | · | -5.6 | -16.5 | -3.4 | -13.6 | ·
CCC(=O)Nc1ccc(SC#N)cc1C | 5.8 | 3.5 | 0.9 | 0.8 | 40.3* | -0.3 | 42.2*
COCCn1c(SCC(=O)NN2C(=O)NC(C)(c3ccccc3)C2=O)nnc1-c1ccncc1 (configuration not stated) | · | · | 0.2 | -3.3 | -1.7 | -2.5 | ·
Cc1cc(C)c2nc(NC(=O)c3ccc4c(=O)n5c(nc4c3)CCCCC5)sc2c1 | 1.3 | -7.8 | -4.6 | 4.7 | 36.2* | -3.4 | 27.6*
COc1ccc(OC)c(N/C(C)=C/C(=O)c2ccncc2)c1 | 2.3 | 1.5 | -2.8 | -6.1 | 23.2* | -4.6 | -4.5
N#Cc1nc(N2CCCCC2)nc(N2CCOCC2)n1 | -1.4 | 6.2 | -1.3 | -2.1 | 18.5* | -0.2 | 23.8*
CCC1C(=O)N=C(SCC(=O)Nc2ccc(S(N)(=O)=O)cc2)NC1=O (configuration not stated) | 9.7 | -1.4 | -2.4 | -8.6 | 15.5* | -0.8 | 11.4
COc1ccccc1C1c2ccc3ccccc3c2Oc2ncn(CCN(C)C)c(=N)c21 (configuration not stated) | 1.3 | -2.9 | -3.3 | -3.0 | 18.6* | 0.5 | 1.2

Assay outcomes deposited in PubChem BioAssay by The Scripps Research Institute Molecular Screening Center.
